D1 antag: blocks dopamine activation of the human D1 receptor; P21728; activity change, negative = inhibition, % at 10 µM; AID 504652; HEK293 TREx D1 cells, calcium flux, dopamine EC80; hits give low values; actives 3.2% (n = 360,000); in the data active means activity change below about -30%
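Tetracycline-induced HEK293 T-REx cells with force-coupled D1 receptor were loaded with a no-wash calcium dye. Compound was added after a 10 s baseline and read kinetically for 180 s; EC80 dopamine was then added and calcium flux followed another 180 s.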
DRD3 antagonist: antagonists of human D3 dopamine receptor; D3R cells, DiscoveRx beta-arrestin luminescence, antagonist mode; hits give low values; max response, negative = inhibition, %; actives 2.5% (n = 360,000); AID 652054; in the data active means max response below about -50%; inconclusive means no clear call, values can overlap the other calls
Target sequence (P35462 whole entry, looked up): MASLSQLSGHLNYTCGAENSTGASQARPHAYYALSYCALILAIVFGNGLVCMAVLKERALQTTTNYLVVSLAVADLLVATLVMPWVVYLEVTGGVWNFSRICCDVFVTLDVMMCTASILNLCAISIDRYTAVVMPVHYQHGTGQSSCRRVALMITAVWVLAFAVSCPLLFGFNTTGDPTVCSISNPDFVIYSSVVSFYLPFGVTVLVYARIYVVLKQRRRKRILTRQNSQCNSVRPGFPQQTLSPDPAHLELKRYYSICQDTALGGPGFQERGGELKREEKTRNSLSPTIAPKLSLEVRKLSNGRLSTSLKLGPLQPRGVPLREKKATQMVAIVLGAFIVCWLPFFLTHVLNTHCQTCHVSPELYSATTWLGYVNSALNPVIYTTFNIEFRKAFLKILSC
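Cells plated overnight at 1500 cells/well, then exposed to library compounds with dopamine controls for 90 minutes at 37 degrees C. DiscoveRx reagent added for 30–60 minutes at room temperature; luminescence read, quantitative HTS format.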
D1 agonist: activates the human D1 dopamine receptor. P21728. HEK293 T-REx D1 cells, calcium flux, agonist mode. activation, % at 2 µM. actives 1% (n = 360,000). AID 504660; in the data active means activation above about 30%
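Inducible HEK293 T-REx D1 cells, force-coupled to calcium signalling, were plated at 4000 cells/well with tetracycline and held overnight at 30 C. After no-wash calcium dye loading, compound-evoked calcium rise over 180 s flagged agonists.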
D1 potentiator: enhances dopamine response at the human D1 receptor; HEK293 TREx D1 cells, calcium flux, dopamine EC20 potentiation; potentiation, % at 10 µM; actives 0.036% (n = 360,000); AID 504651; in the data active means potentiation above about 30%
DRD3 agonist: D3 dopamine receptor (human) agonism. P35462. D3R DiscoveRx beta-arrestin cells, luminescence, 90 min. max activation, %. actives 0.58% (n = 410,000). AID 652048; in the data active means max activation above about 30%
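Cells at 1500/well, incubated overnight, then treated with pinned compounds (dopamine as control) for 90 min at 37 degrees C. DiscoveRx reagent added for 30 - 60 minutes at room temperature; luminescence read.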
Numbers stand for hits; - = inactive; ? = inconclusive; . = not tested or not shown; ! = not confirmed by another sample. Rows were chosen to be rich in hits. Some 6.1% of all compounds tested hit in one or more screens of this group.

SMILES	D1 antag	DRD3 antagonist	D1 agonist	D1 potentiator	DRD3 agonist
Cc1ccc(NC(=O)CSc2nnc(-c3ccncc3)n2N)cc1C	-	-69.7	-	-	-
CC(C)(C)NCC(O)CSc1nc(-c2ccc(C(N)=O)s2)cs1 (centres undefined)	.	.	.	.	-
COc1ccc(CC(=O)NNC(=S)Nc2ccccc2)cc1Cl	-	-	-	-	-
COC(=O)c1cccc(CN2C(=O)SC(Nc3ccc(Cl)cc3)C2=O)c1 (centres undefined)	-32	.	-	-	-
COc1ccccc1/C=C/C(=O)OCC(=O)Nc1ccccc1Sc1ccccc1	-	-	50	-	-
CCc1ccccc1Nc1cc(C(=O)NCCc2ccccc2)c2ccccc2n1	-	.	-	-	-
COc1cccc(-c2cn3c(n2)sc2cc(C(=O)NCCCc4ccccc4)ccc23)c1	-34	.	-	-	-
Cc1ccc(NC(=O)c2ccc(S(=O)(=O)N3CCOCC3)cc2)cc1	-	-	-	-	-
O=C1c2ccccc2C(=O)c2c1ccc1c(=O)n(-c3ccccc3)[nH]c21	-	-	-	-	-
Cc1cc(C(=O)OCC(=O)Nc2cccc(S(=O)(=O)N(C)C)c2)c2ccccc2n1	-	-	-	-	-
COc1ccc(-c2cc(C(F)(F)F)nc(SCCC(=O)Nc3cc(C)ccc3O)n2)cc1	-	.	-	-	37.5
CCCCN(CC)CCCNC(=O)CC1Oc2ccccc2NC1=O (centres undefined)	-	-	-	-	-
N#Cc1nc(-c2ccc(OCc3ccccc3)cc2)oc1N1CCOCC1	-	-	-	-	31
Cc1ccc(N(CC(=O)NCCc2ccc(Cl)cc2)S(=O)(=O)c2c(C)noc2C)cc1	-34!	-	-	-	-
Cc1ccc(CN2CCCn3nc(C(=O)NCCc4ccccc4Cl)cc3C2=O)cc1	-	.	-	-	-
CCOC(=O)CSc1ccc(C(=O)NCCCN2CCOCC2)cc1[N+](=O)[O-]	-	-	-	-	-
O=C(NC1CCCCC1)N(c1ccccc1)c1nnc(-c2cccc([N+](=O)[O-])c2)s1	.	-	.	.	-
O=C(CCCCCn1c(=O)[nH]c2ccccc2c1=O)NCCCN1CCN(c2ccccc2F)CC1	-91	?	-	-	-
CC(NC(=O)CN(c1cccc(C(F)(F)F)c1)S(=O)(=O)c1ccc(Cl)c([N+](=O)[O-])c1)c1ccccc1 (centres undefined)	-	-53.8	-	-	-
COc1cc(/C=C/CN2CCC(Oc3ccc(C(=O)N4CCCC4)cc3)CC2)ccc1O	-	-	-	-	-
CC(=O)Nc1ccc(NC(=O)C2CCN(c3c(NC(C)=O)c(C)nn3-c3ccccc3)CC2)cc1	-36	.	-	-	-
O=C(c1ccc2c(c1)OCO2)C1CCCN(Cc2cn[nH]c2-c2ccccc2)C1 (centres undefined)	-	-	-	-	-
CN1CCC(N(C)C(=O)c2ccc(Cl)c(S(=O)(=O)N3CCOCC3)c2)CC1	-	-	-	-	-
Cc1csc(NC(=O)CSc2ccc(-c3ccccn3)nn2)n1	-98	-	-	-	-
Cc1cccc(-n2c(SCC(=O)N3CC(=O)Nc4ccccc43)nc3ccccc3c2=O)c1C	-	-	-	-	-
SMILES	D1 antag	DRD3 antagonist	D1 agonist	D1 potentiator	DRD3 agonist
CC(C)C[C@@H](COc1ccccc1)N1CCN(CCc2ccccc2)CCC1=O	-	?	-	-	-
COc1ccc(C2=NN(C(=O)COC(=O)c3ccc(S(C)(=O)=O)c([N+](=O)[O-])c3)C(c3ccco3)C2)cc1 (centres undefined)	.	-56.3	.	.	-
CCc1ccc(NC(=O)c2ccc(-n3cncn3)c([N+](=O)[O-])c2)cc1	-	-	-	-	-
O=C(NCC1CCCO1)C(=O)NCC(c1ccco1)N1CCN(c2ccccc2F)CC1 (centres undefined)	-	-	-	-	50.8
Cn1cc(-c2coc3c(C(=O)NCc4ccco4)cccc23)cn1	.	-	.	.	-
Cc1sc(NC(=O)CCl)c(C(=O)c2ccccc2)c1C	-	-66.3	-	-	-
N#Cc1c(C(F)(F)F)cc(-c2ccc(F)cc2)nc1SCC(=O)O	-	-	-	-	-
CCOc1ccccc1NC(=O)CSc1nc2c(c(=O)[nH]1)CCC2	-	.	-	-	-
COc1ccc2cc1Oc1ccc(cc1)C[C@H]1c3c(cc(OC)c4c3Oc3c(ccc5c3[C@H](C2)N(C)CC5)O4)CCN1C	.	-	.	.	-
CCCOC(=O)c1c(-c2ccccc2)nc(CC)c(C(=O)SCC)c1CCC	-48.0	-	-	-	-
CO/N=C(\C(=O)N[C@@H]1C(=O)N2C(C(=O)O)=C(CSc3nc(C)c(CC(=O)O)s3)CS[C@H]12)c1csc(N)n1	.	.	.	.	-
Cc1nc(C)c(-c2ccc(SCC(=O)Nc3cccc(F)c3)nn2)s1	-32	-	-	-	-
CCCn1c2ccccc2c2cnn(CC(=O)NCCc3ccc(OCC)c(OCC)c3)c(=O)c21	-	.	-	-	-
Cc1c(C(=O)NCC2COc3ccccc3O2)oc2ccc(S(=O)(=O)N3CC(C)CC(C)C3)cc12 (centres undefined)	-30.9	-	-	-	-
O=C(Nc1nc(-c2cc(F)ccc2F)cs1)c1cccc(N2C(=O)CCC2=O)c1	-32	-	-	-	-
COc1ccc(-c2csc(C(O)c3ccc(OC)cc3)n2)cc1 (centres undefined)	.	-	.	.	-
CC1=C(C(=O)OCc2ccccc2)C(c2ccc(C)o2)C2=C(CCCC2=O)N1 (centres undefined)	-	-	-	-	-
CC(C)(C)OC(=O)Cc1nnc(-c2cc3ccccc3[nH]2)o1	-	.	-	-	.
O=C(c1ccccc1Cl)N1CCN(CCc2ccccn2)CC1	-	.	-	-	-
COc1ccccc1CNCc1cccc(Oc2ccccc2)c1	-	-	-	-	-
Cc1cc(S(=O)(=O)Nc2ccc(C(=O)N3CCN(c4ccccc4O)CC3)cc2)ccc1F	-	-	-	-	32
Cn1c(NCC(O)c2ccccc2)nc2c1c(=O)n(Cc1ccc(Cl)cc1)c(=O)n2C (centres undefined)	-	-	-	-	-
Oc1cccc(Nc2nc(O)c(/C=C3\C=Nc4ccccc43)s2)c1	-	?	34	-	-
Cc1ncc(CN2CCCC(C(=O)Nc3ccc(-c4cccc(F)c4)cc3)C2)cn1 (centres undefined)	-32.7	-	-	-	-
O=[N+]([O-])c1cccc(NC(=S)NCc2ccncc2)c1	-40	-	-	-	-
SMILES	D1 antag	DRD3 antagonist	D1 agonist	D1 potentiator	DRD3 agonist
NS(=O)(=O)c1cccc(NC(=O)COC(=O)CCC(=O)c2cccs2)c1	.	-	.	.	-
CN(CCC#N)C(=O)COC(=O)c1cc(Cl)cc(Cl)c1N	-	-	-	-	-
Cc1ccsc1/C=N/NC(=O)Cn1nc(C)c([N+](=O)[O-])c1C	-	-	-	-	-
N#Cc1nc(Nc2cccc([N+](=O)[O-])c2)nc(NC2CCCC2)n1	-	.	-	-	.
Cc1ccc(S(=O)(=O)NCCC(=O)OCC(=O)Nc2cccc(Cl)c2)cc1	-42	-	-	-	-
CCOc1cccc(C2c3c(oc4ccc(F)cc4c3=O)C(=O)N2CCc2ccc(OC)cc2)c1 (centres undefined)	-30.3	.	-	-	-
CNC(=O)COC(=O)CCC(=O)c1ccc(Cl)cc1	-	-	-	-	-

Screening results deposited in PubChem by National Center for Advancing Translational Sciences (NCATS).
